Screen size: about 39,000 compounds; about 1,500 (3.8%) were called active. This is one part of a sample in which actives are shown more often than they occur.

The assay deals with HSkMC (human skeletal muscle cells). The assay is described as follows: cytotoxicity call (relative viability < 0.9). The following applies: 10 µM.
As to `NC1CCCCC1N.O=C1[O][Pt][O]C1=O` (stereo not drawn), the cytotoxicity call was “inactive”.
As to `C[C@H](CO)N1C[C@H](C)[C@@H](CN(C)S(=O)(=O)c2cn(C)cn2)OCCCC[C@H](C)Oc2ccc(NC(=O)Nc3ccc(C(F)(F)F)cc3)cc2C1=O`, the cytotoxicity call is “active”.
Next, `CC(C)c1c(O)ccc2c1CCC1C(C)(C=O)CCCC21C` (stereo not drawn): “inactive”; `Cc1ccc(S(=O)(=O)N(C)C[C@H]2OCCCC[C@H](C)Oc3ccc(NS(=O)(=O)c4ccc(F)cc4)cc3C(=O)N([C@@H](C)CO)C[C@@H]2C)cc1`: “inactive”; `C[C@@H]1CCCCO[C@@H](CN(C)Cc2ccc(Cl)c(Cl)c2)[C@H](C)CN([C@H](C)CO)C(=O)c2cc(NC(=O)Cc3ccccc3)ccc2O1`: “active”.
As for `O=C(C[C@@H]1CC=CC[C@H](NC(=O)OCC2c3ccccc3-c3ccccc32)C(=O)O[C@H](c2ccccc2)CNC1=O)N[C@@H](CO)Cc1ccccc1`, the entry is “active”.
Take `C[C@@H]1CN([C@@H](C)CO)C(=O)c2cc(NC(=O)Nc3ccccc3)ccc2O[C@@H](C)CCCCO[C@@H]1CN(C)CC1CCCCC1`: the cytotoxicity call was “active”.
Next, `C[C@@H]1CN([C@H](C)CO)C(=O)c2cc(NS(C)(=O)=O)ccc2O[C@@H](C)CCCCO[C@@H]1CN(C)Cc1ccncc1`: “inactive”; `COCC#Cc1ccc2c(c1)O[C@H](CN(C)S(=O)(=O)c1cccc(F)c1)[C@@H](C)CN([C@@H](C)CO)S2(=O)=O`: “inactive”.
For `COc1ccc2c3c(n(c2c1)C)[C@H](CO)N(C[C@]13CCN(CC1)C(=O)c1ccccc1F)C(=O)Nc1ccccc1F`, the cytotoxicity call is “inactive”.
For `COCCOC(=O)N1C(=O)[C@@]2(c3cc(C#Cc4ccc(OC)cc4)ccc31)[C@H](C(=O)N1CCc3cc(OC)c(OC)cc3C1)[C@H]1C(=O)O[C@H](c3ccccc3)[C@H](c3ccccc3)N1[C@@H]2c1ccc(OCCO)cc1`, the cytotoxicity call was “inactive”.
As for `COc1ccc(CN(C)C[C@@H]2OCCCC[C@@H](C)Oc3ccc(NC(=O)Nc4ccccc4)cc3C(=O)N([C@H](C)CO)C[C@@H]2C)cc1`, the entry is “inactive”.
`O=C(NC1CCCCC1)N1c2ccccc2C=Cc2ccccc21`: the cytotoxicity call is “inactive”.
Take `COc1ccc(S(=O)(=O)Nc2ccc3c(c2)C(=O)N([C@H](C)CO)C[C@H](C)[C@H](CN(C)Cc2ccc(Oc4ccccc4)cc2)O3)cc1`: the cytotoxicity call is “inactive”.
As for `COc1ccccc1S(=O)(=O)N[C@H]1CC[C@H](CCNC(=O)C2CC2)O[C@H]1CO`, the entry is “inactive”; as for `CCC(=O)N1C[C@]2(CN(C2)S(=O)(=O)C)c2c(n(c3cc(ccc23)OC)C)[C@@H]1CO`, “inactive”.
Next, `COc1ccccc1C(=O)Nc1ccc2c(c1)C(=O)N(C)[C@@H]1CC[C@@H](CC(=O)NCc3ccc(Cl)c(Cl)c3)O[C@@H]1CO2`: “inactive”.
Next, `Cc1ccc(S[C@]2(C(=O)O)CC(=O)N(Cc3ccccc3C(F)(F)F)[C@@H]2c2ccc(CO)cc2)cc1`: “inactive”; `O=C(C[C@H]1C[C@@H]2c3cc(NC(=O)Nc4ccc(C(F)(F)F)cc4)ccc3O[C@@H]2[C@H](CO)O1)NCc1cc(F)ccc1F`: “inactive”; `COCCCNC(=O)[C@@]1(Cc2ccccc2I)c2ccccc2C(=O)N(C2CCCCC2)[C@H]1c1ccc(CO)cc1`: “inactive”.
Take `C[C@@H]1CN([C@@H](C)CO)C(=O)c2cc(NC(=O)Nc3ccc(C(F)(F)F)cc3)ccc2O[C@@H]1CN(C)Cc1ccccc1`: the cytotoxicity call was “active”.
Next, `C[C@@H]1CN([C@H](C)CO)C(=O)c2ccccc2-c2ccccc2CO[C@@H]1CN(C)Cc1ccc(Oc2ccccc2)cc1`: “inactive”; `COc1ccc(NC(=O)Nc2ccc3c(c2)C(=O)N([C@@H](C)CO)C[C@@H](C)[C@@H](CN(C)C(=O)Nc2ccc4c(c2)OCO4)OCCCC[C@@H](C)O3)cc1`: “inactive”.
For `COCCn1cc2c(n1)[C@H](CNC(=O)COC)OCC2`, the cytotoxicity call is “inactive”.
Turning to `Cc1noc(C)c1NC(=O)Nc1ccc2c(c1)C(=O)N([C@@H](C)CO)C[C@H](C)[C@@H](CN(C)Cc1ccc(Cl)c(Cl)c1)OCCCC[C@@H](C)O2`, the cytotoxicity call was “inactive”.
For `Cc1cccc(S(=O)(=O)N2C[C@H](O)COC[C@H]3O[C@@H](CC(=O)NCCCN4CCOCC4)CC[C@@H]32)c1`, the cytotoxicity call is “inactive”.

For the origin of these results see the antibiotic and cytotoxicity screens of Wong et al. (2023).
